Data on one sequence can be found in article PMC7862700, “An all-to-all approach to the identification of sequence-specific readers for epigenetic DNA modifications on cytosine”.

Holding throughout (experiment): DAPPL (digital affinity profiling via proximity ligation, sequencing); 10 mM Tris-HCl pH 7.5, 50 mM NaCl, 1 mM DTT, 4% glycerol, room temperature, 30 min; GST-TFs on glutathione beads, 16-mer random dsDNA library, 0.1% formaldehyde crosslink after washing; high values mean tight binding
The target in assay [1] is T1, FEV (Homo sapiens, UniProt Q99581 1-238).
T1 sequence: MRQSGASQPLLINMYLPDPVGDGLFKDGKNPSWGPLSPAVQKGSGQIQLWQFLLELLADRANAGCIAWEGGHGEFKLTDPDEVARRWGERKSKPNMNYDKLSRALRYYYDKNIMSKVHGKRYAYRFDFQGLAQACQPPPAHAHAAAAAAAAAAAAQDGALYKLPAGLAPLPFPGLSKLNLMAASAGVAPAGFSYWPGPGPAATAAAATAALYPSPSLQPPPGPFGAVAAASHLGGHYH
The note with it: protein: recombinant; tags: N-terminal GST; dsDNA, one strand shown. In outline: (§1)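 A tag-only sample was pooled with DNA-barcoded human transcription factors that had been expressed in yeast as GST fusions and captured on glutathione beads. The pools were incubated for 30 min at room temperature with 200 nmole of a random double-stranded 16-mer DNA library in Tris/NaCl/DTT/glycerol buffer, then washed, crosslinked with 0.1% formaldehyde, proximity-ligated (BsaI/T4 ligase, 1 h, 37 °C), PCR-amplified and sequenced on an Illumina NextSeq500. Binding signal is each hexamer's read frequency for a factor divided by its frequency for the tag-only sample.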

Assay [2] addresses ETV5 (Homo sapiens, UniProt P41161 1-510). The note with it: protein: recombinant; tags: N-terminal GST; dsDNA, one strand shown. In outline:
as §1

Assay [3] addresses HSF1 (Homo sapiens, UniProt Q00613 1-529). To be noted: protein: recombinant; tags: N-terminal GST; chain copies: 3; dsDNA, one strand shown. The method in brief: as §1
Assay [4] addresses T2, SPIC (Homo sapiens, UniProt Q8N5J4 1-248).
T2 sequence: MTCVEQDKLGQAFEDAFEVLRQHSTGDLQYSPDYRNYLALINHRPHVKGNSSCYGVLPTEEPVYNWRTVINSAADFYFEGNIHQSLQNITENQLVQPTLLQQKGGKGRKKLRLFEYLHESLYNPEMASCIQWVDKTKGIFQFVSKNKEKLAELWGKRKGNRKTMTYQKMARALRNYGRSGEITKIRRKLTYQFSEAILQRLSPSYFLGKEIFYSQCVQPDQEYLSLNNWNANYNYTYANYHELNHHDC
The note with it: protein: recombinant; tags: N-terminal GST; dsDNA, one strand shown. In outline: as §1

Assay [5] addresses ELF4 (Homo sapiens, UniProt Q99607 1-663). The note with it: protein: recombinant; tags: N-terminal GST; dsDNA, one strand shown. In outline: as §1
The target of assay [6] is T3, ELK4 (Homo sapiens, UniProt P28324-2 1-405).
T3 sequence: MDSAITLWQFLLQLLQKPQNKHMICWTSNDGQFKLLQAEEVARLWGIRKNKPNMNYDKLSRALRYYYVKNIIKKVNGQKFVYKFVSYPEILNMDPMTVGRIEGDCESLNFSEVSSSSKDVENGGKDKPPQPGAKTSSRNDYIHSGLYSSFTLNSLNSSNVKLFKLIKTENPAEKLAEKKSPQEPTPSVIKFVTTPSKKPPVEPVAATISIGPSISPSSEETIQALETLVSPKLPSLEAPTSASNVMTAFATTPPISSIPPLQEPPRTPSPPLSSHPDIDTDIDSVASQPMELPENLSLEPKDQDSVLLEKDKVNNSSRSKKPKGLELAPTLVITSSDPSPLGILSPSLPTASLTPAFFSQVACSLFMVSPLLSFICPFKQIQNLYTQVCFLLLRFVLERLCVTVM
The note with it: protein: recombinant; tags: N-terminal GST; dsDNA, one strand shown. In outline:
as §1

Assay [7] deals with T4, ETV2 (Homo sapiens, UniProt O00321 1-342).
T4 sequence: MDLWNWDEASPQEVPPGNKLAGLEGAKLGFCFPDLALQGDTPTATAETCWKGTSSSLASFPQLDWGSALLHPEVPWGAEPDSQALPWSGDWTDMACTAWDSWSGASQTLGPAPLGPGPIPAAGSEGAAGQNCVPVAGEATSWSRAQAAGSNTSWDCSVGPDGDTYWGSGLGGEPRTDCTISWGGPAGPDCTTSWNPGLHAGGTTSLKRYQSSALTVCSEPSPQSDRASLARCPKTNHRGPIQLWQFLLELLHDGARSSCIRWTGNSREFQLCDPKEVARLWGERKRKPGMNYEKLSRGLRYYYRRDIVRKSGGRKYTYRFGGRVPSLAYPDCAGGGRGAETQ
To be noted: protein: recombinant; tags: N-terminal GST; dsDNA, one strand shown. In outline: as §1

For assay [8], the target named is T5, ELF3 (Homo sapiens, UniProt P78545 1-371).
T5 sequence: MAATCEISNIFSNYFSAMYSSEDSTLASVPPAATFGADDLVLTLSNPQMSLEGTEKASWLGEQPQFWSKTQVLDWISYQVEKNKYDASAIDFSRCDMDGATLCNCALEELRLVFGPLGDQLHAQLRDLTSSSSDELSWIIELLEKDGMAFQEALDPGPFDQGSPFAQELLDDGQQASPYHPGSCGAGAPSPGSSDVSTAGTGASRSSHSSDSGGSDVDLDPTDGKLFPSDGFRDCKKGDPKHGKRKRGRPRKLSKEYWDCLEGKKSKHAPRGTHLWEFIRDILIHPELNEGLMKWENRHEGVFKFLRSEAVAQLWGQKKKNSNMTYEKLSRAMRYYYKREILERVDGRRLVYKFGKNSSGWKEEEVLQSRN
The note with it: protein: recombinant; tags: N-terminal GST; dsDNA, one strand shown. The method in brief:
as §1

Assay [9] has as its target CRX (Homo sapiens, UniProt O43186 1-299). To be noted: protein: recombinant; tags: N-terminal GST; dsDNA, one strand shown. In outline: as §1
In assay [10] the target is ETV1 (Homo sapiens, UniProt P50549 1-477). To be noted: protein: recombinant; tags: N-terminal GST; dsDNA, one strand shown. The method in brief: as §1
Assay [11] concerns the target T6, ERF (Homo sapiens, UniProt P50548 1-548).
T6 sequence: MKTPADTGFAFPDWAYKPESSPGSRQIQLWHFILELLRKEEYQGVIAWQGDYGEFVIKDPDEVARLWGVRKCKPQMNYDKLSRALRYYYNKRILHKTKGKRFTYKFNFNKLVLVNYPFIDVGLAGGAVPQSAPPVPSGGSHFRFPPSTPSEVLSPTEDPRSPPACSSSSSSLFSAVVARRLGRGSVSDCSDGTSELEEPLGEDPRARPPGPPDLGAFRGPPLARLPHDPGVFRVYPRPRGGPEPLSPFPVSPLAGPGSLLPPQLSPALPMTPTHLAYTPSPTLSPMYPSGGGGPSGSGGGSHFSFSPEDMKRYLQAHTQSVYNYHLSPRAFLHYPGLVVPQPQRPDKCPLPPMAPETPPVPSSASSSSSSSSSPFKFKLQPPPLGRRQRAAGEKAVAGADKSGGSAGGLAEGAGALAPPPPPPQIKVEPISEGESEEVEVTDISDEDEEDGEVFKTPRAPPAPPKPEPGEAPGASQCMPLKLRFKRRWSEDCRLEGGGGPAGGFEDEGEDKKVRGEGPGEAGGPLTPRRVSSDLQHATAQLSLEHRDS
To be noted: protein: recombinant; tags: N-terminal GST; dsDNA, one strand shown. In outline:
as §1

The target in assay [12] is T7, ETV3L (Homo sapiens, UniProt Q6ZN32 1-361).
T7 sequence: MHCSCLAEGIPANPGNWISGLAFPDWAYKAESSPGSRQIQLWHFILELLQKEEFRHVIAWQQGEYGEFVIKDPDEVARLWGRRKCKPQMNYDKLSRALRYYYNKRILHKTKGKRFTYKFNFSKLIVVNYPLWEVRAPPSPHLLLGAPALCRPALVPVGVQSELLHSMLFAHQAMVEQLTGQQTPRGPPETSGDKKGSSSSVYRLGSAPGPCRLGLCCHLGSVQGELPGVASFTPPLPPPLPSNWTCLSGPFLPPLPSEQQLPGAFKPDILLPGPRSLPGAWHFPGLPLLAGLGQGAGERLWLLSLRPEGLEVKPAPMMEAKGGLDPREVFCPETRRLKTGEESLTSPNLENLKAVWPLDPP
The note with it: protein: recombinant; tags: N-terminal GST; dsDNA, one strand shown. The method in brief:
as §1

For assay [13], the target named is T8, ETS2 (Homo sapiens, UniProt P15036 1-469).
T8 sequence: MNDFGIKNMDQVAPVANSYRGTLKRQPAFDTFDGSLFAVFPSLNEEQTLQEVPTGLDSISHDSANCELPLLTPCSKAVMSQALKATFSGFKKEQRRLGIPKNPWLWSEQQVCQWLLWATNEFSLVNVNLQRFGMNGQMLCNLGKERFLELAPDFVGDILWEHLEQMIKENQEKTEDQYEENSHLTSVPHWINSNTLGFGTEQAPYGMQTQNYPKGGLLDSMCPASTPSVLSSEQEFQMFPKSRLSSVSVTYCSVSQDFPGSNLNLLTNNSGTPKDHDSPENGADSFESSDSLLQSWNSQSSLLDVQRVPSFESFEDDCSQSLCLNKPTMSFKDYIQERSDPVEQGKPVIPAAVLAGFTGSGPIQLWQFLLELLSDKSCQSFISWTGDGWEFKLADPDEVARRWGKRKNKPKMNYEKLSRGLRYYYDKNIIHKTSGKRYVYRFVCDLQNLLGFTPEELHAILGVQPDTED
The note with it: protein: recombinant; tags: N-terminal GST; dsDNA, one strand shown. The method in brief: as §1

Assay [14] has as its target T9, SPDEF (Homo sapiens, UniProt O95238 1-335).
T9 sequence: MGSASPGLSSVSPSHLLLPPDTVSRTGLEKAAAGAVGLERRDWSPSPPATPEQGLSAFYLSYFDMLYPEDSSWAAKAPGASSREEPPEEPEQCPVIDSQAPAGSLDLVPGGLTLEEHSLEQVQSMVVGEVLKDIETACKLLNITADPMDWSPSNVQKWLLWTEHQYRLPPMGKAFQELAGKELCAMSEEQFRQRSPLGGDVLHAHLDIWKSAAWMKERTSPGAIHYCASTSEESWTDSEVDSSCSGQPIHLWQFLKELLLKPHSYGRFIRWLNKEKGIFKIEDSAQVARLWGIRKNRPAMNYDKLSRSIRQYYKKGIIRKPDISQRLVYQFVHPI
The note with it: protein: recombinant; tags: N-terminal GST; dsDNA, one strand shown. In outline:
as §1

Assay [15] deals with T10, ETV7 (Homo sapiens, UniProt Q9Y603 1-341).
T10 sequence: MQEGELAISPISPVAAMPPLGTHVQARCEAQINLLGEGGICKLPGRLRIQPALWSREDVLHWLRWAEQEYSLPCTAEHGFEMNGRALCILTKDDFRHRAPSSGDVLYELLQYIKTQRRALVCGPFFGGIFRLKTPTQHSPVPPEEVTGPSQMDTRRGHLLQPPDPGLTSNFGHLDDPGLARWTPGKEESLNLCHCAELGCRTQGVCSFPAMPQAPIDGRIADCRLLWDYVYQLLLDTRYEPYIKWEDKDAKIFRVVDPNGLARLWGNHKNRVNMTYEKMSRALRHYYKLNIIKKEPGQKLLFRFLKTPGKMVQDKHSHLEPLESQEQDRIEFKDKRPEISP
The note with it: protein: recombinant; tags: N-terminal GST; dsDNA, one strand shown. In outline:
as §1

In assay [16] the target is T11, ELF5 (Homo sapiens, UniProt Q9UKW6-2 1-255).
T11 sequence: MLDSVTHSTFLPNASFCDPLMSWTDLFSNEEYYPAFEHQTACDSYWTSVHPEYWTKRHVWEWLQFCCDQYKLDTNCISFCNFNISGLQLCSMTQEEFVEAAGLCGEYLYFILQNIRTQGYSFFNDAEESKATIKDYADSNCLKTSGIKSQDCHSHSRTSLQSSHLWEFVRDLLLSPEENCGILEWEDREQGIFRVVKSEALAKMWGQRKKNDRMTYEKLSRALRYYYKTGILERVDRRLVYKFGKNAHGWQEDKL
The note with it: protein: recombinant; tags: N-terminal GST; dsDNA, one strand shown. The method in brief:
as §1

For assay [17], the target named is T12, ETV3 (Homo sapiens, UniProt P41162-2 1-143).
T12 sequence: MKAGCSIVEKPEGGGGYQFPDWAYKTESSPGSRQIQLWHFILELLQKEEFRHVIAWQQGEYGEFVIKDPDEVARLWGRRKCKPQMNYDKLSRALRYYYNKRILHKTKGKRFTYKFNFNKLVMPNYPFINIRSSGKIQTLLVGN
To be noted: protein: recombinant; tags: N-terminal GST; dsDNA, one strand shown. The method in brief:
as §1

In assay [18] the target is ETV6 (Homo sapiens, UniProt P41212 1-452). The note with it: protein: recombinant; tags: N-terminal GST; dsDNA, one strand shown. In outline:
as §1

Chain of CRX (O43186 whole entry): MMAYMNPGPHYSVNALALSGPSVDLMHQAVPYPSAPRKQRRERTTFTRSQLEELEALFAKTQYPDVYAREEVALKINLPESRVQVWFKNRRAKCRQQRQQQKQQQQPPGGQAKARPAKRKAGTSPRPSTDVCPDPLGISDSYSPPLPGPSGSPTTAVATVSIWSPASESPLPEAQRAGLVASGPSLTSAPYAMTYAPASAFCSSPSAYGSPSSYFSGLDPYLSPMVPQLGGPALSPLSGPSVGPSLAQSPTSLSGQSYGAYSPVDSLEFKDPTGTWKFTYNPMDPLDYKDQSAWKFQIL
Chain of ETV6 (P41212 whole entry): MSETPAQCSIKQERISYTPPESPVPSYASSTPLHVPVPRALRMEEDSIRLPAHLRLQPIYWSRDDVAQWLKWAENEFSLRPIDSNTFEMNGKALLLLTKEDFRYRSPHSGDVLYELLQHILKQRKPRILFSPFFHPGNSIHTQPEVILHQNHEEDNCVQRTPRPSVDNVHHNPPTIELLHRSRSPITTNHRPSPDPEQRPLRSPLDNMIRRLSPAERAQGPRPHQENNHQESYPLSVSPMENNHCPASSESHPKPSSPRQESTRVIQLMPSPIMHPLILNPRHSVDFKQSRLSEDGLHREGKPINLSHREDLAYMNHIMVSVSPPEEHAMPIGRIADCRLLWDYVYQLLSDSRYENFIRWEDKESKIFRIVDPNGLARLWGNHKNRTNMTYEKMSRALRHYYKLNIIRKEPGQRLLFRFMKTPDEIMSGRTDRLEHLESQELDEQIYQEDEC
Chain of ETV1 (P50549 whole entry): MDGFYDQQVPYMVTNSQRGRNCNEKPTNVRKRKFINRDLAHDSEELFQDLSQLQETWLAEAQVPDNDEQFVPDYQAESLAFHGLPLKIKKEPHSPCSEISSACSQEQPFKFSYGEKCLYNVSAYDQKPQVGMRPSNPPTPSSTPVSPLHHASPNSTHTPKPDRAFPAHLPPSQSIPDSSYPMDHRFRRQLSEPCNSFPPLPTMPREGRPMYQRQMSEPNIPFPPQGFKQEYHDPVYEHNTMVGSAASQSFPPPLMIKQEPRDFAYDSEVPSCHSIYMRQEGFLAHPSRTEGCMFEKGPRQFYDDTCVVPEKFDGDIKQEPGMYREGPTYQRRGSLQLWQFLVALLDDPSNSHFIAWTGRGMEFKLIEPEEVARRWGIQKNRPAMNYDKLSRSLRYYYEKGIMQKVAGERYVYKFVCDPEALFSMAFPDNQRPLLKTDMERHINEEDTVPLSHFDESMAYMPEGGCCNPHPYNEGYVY
Chain of ETV5 (P41161 whole entry): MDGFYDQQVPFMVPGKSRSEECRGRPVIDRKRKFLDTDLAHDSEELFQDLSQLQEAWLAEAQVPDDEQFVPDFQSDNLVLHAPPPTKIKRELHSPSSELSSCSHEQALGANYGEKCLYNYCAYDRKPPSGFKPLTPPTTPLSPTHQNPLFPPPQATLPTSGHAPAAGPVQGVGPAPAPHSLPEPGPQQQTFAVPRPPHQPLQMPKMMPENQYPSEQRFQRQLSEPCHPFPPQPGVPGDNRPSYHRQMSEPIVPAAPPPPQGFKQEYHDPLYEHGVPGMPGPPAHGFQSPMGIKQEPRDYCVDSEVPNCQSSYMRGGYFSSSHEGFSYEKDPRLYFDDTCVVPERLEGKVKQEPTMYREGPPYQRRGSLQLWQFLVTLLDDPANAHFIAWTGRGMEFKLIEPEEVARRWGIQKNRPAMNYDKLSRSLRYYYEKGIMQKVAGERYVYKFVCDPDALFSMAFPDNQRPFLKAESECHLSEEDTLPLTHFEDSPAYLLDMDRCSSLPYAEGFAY
Chain of ELF4 (Q99607 whole entry): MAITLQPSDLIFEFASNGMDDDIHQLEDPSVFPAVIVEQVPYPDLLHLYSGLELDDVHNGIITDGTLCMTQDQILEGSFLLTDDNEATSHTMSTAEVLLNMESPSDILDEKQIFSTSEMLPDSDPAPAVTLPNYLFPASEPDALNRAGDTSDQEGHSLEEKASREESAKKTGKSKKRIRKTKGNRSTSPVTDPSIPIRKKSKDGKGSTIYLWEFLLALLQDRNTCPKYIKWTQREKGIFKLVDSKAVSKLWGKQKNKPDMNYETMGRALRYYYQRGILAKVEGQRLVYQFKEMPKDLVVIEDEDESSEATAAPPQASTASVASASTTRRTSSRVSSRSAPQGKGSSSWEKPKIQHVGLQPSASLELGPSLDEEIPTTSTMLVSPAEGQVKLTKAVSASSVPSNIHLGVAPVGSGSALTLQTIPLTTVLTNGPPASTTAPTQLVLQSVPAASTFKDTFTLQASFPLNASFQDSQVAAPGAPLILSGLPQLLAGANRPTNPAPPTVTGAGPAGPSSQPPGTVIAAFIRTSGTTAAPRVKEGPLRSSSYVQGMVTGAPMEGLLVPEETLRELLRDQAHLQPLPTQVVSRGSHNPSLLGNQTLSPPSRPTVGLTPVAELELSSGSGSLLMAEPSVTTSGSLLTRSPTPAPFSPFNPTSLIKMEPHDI
Chain of HSF1 (Q00613 whole entry): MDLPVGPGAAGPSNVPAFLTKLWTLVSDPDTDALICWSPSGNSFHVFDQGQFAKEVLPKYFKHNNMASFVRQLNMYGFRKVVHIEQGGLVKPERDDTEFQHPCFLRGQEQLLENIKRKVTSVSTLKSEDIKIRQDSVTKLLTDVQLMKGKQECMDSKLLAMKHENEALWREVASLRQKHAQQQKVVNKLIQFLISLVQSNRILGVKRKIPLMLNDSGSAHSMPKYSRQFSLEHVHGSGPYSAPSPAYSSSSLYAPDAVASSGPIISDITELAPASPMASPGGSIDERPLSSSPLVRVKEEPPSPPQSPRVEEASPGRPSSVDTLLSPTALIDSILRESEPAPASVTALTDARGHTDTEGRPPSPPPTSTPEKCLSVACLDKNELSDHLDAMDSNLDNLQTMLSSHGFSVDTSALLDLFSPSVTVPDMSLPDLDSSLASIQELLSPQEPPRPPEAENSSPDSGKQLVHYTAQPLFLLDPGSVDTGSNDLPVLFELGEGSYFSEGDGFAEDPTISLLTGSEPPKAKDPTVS

As to ATGACT, the binding signal in assay [1] was 1.4 fold enrichment (6-mer frequency, TF over GST control); in assay [2], 1.43 fold enrichment (6-mer frequency, TF over GST control); in [3], 1.21 fold enrichment (6-mer frequency, TF over GST control); in assay [4], 1.47 fold enrichment (6-mer frequency, TF over GST control); in [5], 1.41 fold enrichment (6-mer frequency, TF over GST control); in [6], 1.39 fold enrichment (6-mer frequency, TF over GST control). The binding signal in assay [7] is 1.41 fold enrichment (6-mer frequency, TF over GST control); in assay [8], 1.46 fold enrichment (6-mer frequency, TF over GST control); in [9], 1.25 fold enrichment (6-mer frequency, TF over GST control); in assay [10], 1.36 fold enrichment (6-mer frequency, TF over GST control); in assay [11] it was 1.36 fold enrichment (6-mer frequency, TF over GST control); in [12], 1.47 fold enrichment (6-mer frequency, TF over GST control). The binding signal was 1.42 fold enrichment (6-mer frequency, TF over GST control) in [13]; 1.29 fold enrichment (6-mer frequency, TF over GST control) in assay [14]; 1.38 fold enrichment (6-mer frequency, TF over GST control) in assay [15]; 1.32 fold enrichment (6-mer frequency, TF over GST control) in assay [16]; 1.27 fold enrichment (6-mer frequency, TF over GST control) in assay [17]; 1.3 fold enrichment (6-mer frequency, TF over GST control) in [18].
